High-throughput results as filed in PubChem.
An excerpt weighted towards active compounds, which were near 3% of everything screened.
PNC assembly inh: blocks assembly of the perinucleolar compartment | activity change (PNC), negative = inhibition, % at 10 µM | PC3M PTB-GFP, PNC prevalence imaging, 16 h; hits give low values | AID 2417 | 140,000 compounds, 3.1% hits;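 active = readout at or below -70, meaning at least 70% loss of cells showing the perinucleolar compartment, a nuclear body marking cancer cells; inconclusive = readout between -30 and a set limit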;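 also: plate controls were DMSO wells for no effect and camptothecin positive control wells for full effect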
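Read-out is percentage of cells bearing a perinucleolar compartment, from automated 20x imaging of fixed, Hoechst-stained PC3M PTB-GFP cells. Cells were seeded 4 h, then exposed 16 h to compound (23 nl of library stock) in duplicate plates.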
ALOX12 inhib: 12-hLO (ALOX12) enzyme inhibition. Potency, µM (titrated, usually from 57.1 µM), without a hit: top-dose activity change, negative = inhibition, most hits filed as inhibitors. P18054. 150,000 compounds, 0.12% hits. purified 12-hLO, xylenol orange hydroperoxide absorbance; also: potency is read from the fitted curve at half-maximal effect; nearly all actives have a fitted effect of over 55% in size
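150 nM 12hLO, 25 mM Hepes pH 7.0 + 0.01% Triton X-100; cpd preinc 15 min RT; 40 uM arachidonic acid, 30 min RT; Fe-XO 30 min; A573/A405 ratio as read-out.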
IMPase cell inh: membrane-permeable compound that blocks inositol monophosphatase; CHO-M1 cells, IP1 accumulation, HTRF TR-FRET ratio; inhibition (IP1 accumulation), % at 46.1 µM; 120,000 tested, under 10 active; active = well fitted curve in the direction sought with a large enough effect in the signal ratio, not every such curve was filed as active; inconclusive = small, poorly fitted or top-dose-only effect, or a change in a side signal; inactive = no such curve, though single readings can be large or run the other way; the % refers to the signal ratio;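 also: cells stimulated with carbachol in lithium chloride buffer; plate controls were DMSO basal wells for no effect and reference inhibitor wells for full effect; higher means more IMPase inhibition seen as more IP1 and lower FRET ratio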
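CHO-M1, 2000 cells/well, cultured 16–30 h; cpd up to 46 uM; carbachol (50 uM solution, stimulation buffer w/ 50 mM LiCl, pH 7.4), 30 min 37C; IP-One TR-FRET, 10 min RT; Ex 320/Em 665, 620; Hill-fit AC50.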
ALOX15B inhib: 15-hLO-2 (ALOX15B) enzyme inhibition; O15296; purified 15hLO-2, xylenol orange hydroperoxide absorbance; Potency, µM (titrated, usually from 57.1 µM), without a hit: top-dose activity change, negative = inhibition, most hits filed as inhibitors; 110,000 compounds, 0.56% hits; AID 881; also: potency is read from the fitted curve at half-maximal effect; nearly all actives have a fitted effect of over 60% in size
Target sequence (O15296 whole entry, looked up): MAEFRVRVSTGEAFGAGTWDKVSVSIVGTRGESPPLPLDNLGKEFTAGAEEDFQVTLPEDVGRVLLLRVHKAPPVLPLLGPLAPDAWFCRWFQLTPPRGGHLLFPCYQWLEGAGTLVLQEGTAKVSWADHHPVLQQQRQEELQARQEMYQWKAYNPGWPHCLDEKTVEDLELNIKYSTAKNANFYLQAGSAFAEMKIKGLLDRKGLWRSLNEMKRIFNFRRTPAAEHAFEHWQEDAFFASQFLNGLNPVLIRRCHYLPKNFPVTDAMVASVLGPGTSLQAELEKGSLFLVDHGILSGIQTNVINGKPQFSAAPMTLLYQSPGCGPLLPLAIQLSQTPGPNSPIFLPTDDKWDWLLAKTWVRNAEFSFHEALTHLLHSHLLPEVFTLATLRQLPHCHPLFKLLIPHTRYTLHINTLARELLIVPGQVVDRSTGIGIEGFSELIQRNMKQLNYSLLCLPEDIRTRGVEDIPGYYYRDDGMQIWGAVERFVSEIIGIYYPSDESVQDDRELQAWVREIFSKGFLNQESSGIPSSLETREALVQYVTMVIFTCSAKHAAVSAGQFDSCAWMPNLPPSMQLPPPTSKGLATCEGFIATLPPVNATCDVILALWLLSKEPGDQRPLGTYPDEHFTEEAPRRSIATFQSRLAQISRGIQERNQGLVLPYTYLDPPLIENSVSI
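Read-out: hydroperoxide product oxidises ferrous iron, measured as xylenol orange complex via the 573-to-405 nm absorbance ratio after 30 min. Reaction: 50 nM enzyme, 15 min compound preincubation, 45 uM arachidonic acid, 90 min RT, Hepes pH 7.5 with Triton X-100.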
An asterisk follows results filed as active; ? = inconclusive; · = no result given; [ ] = remark or other dose. Unless noted, calls follow the shape of the dose curve; as a rule, active = well fitted curve in the direction sought with a large enough effect; inconclusive = small, poorly fitted or top-dose-only effect, or another doubt; inactive = no such curve, though single readings can be large; an effect the other way counts as inactive or inconclusive. Unless noted, % is scaled to controls: 0 for no effect and ±100 for the full control effect.

SMILES	PNC assembly inh	ALOX12 inhib	IMPase cell inh	ALOX15B inhib
COc1cc2c(cc1OC)C(C(=O)NCCC(C)C)C1CCCCN1C2=O (stereo unspecified)	-119*	-2%	1	·
C[C@@H](Cc1ccc2c(c1)OC(C(=O)O)(C(=O)O)O2)NC[C@H](O)c1cccc(Cl)c1	·	-7%	-1	4%
CC[C@H](CO)NC(=O)[C@@H]1C=C2c3cccc4[nH]cc(c34)C[C@@H]2N(C)C1	·	-4%	0	-2%
O=C1C=CC(=O)c2c(O)cccc21	·	-24%	·	3.2µM*
O=c1[nH]c(=O)n(-c2ccccc2)c(O)c1/C=C/C=Nc1ccccc1	6	-8%	-4	·
CN1C(CC(=O)c2ccccc2)CCCC1CC(O)c1ccccc1 (stereo unspecified)	-110*	-1%	17	34%
Oc1cc2c(cc1O)[C@H]1c3ccccc3CN[C@@H]1CC2	·	-11%	6	?
c1ccc2c(c1)Nc1ccccc1S2	-19	14µM*	·	5µM*
O=c1[nH]c(=O)n(-c2ccccc2)c(O)c1/C=C1/C(c2ccccc2)=Nc2ccccc21	-91*	-2%	·	·
C#CCO	·	-1%	·	-2%
CC[C@@H]1CN2CCc3cc(OC)c(OC)cc3[C@H]2C[C@@H]1C[C@@H]1NCCc2cc(OC)c(OC)cc21	·	-5%	3	30%
C[C@]12CC[C@H](O)C[C@@H]1CC[C@H]1[C@H]2CC[C@]2(C)[C@H](C(=O)CO)CC[C@@H]12	·	-4%	4	-14%
O=C(O)c1cccc(Cl)c1	·	-4%	·	-4%
CC(=O)OC(C)(C)/C=C/C(=O)[C@](C)(O)[C@H]1[C@H](O)C[C@@]2(C)[C@@H]3CC=C4[C@H](C[C@H](O)C(=O)C4(C)C)[C@]3(C)C(=O)C[C@]12C	-115*	-1%	·	·
COc1ccc(CCNCc2ccccn2)cc1OC	24	-5%	-3	9%
CCOP(=S)(OCC)SCC(=O)NC(C)(CC)C(=O)O (stereo unspecified)	-111*	8%	3	10%
O=c1[nH]c(=O)n(C2CCCCC2)c(O)c1C=Nc1ccc(N2CCOCC2)cc1	-97*	-5%	·	·
O=C(c1csc2c1CCCCC2)N1CCC2(CC1)OCCO2	?	-5%	1	11%
COc1ccc(CCNCc2ccc(F)cc2)cc1OC	-106*	7%	-3	13%
O=C(O)c1cc[c]([Hg][Cl])cc1	·	?	1	3.2µM*
COc1cccc(OC)c1C1=NCC(=O)Nc2c1oc1ccc(Br)cc21	-119*	-26%	?	·
CCOP(=S)(OCC)SCCSCC	·	-1%	·	-7%
c1cc(CN2CCC3(CCNCC3)CC2)ccn1	·	2%	·	13%
O=C1NC(=O)[C@]2(Cc3ccccc3N3CCN(c4ccccc4)CC32)C(=O)N1Cc1ccccc1 (stereo partly specified)	-17	-18%	-1	32µM*
O=C(O)[C@H]1C[C@@H]1[C@H](NP(=O)(c1ccccc1)c1ccccc1)c1ccccc1	-82*	-1%	·	-4%
SMILES	PNC assembly inh	ALOX12 inhib	IMPase cell inh	ALOX15B inhib
CC1(C)C(C(Cl)Cl)C2(Cl)C(Cl)C(Cl)C1(Cl)C2(Cl)Cl (stereo unspecified)	·	0%	·	-5%
CCCCCCCCCCCCCC(=O)O[C@H]1[C@@H](C)[C@@]2(O)[C@@H](C=C(CO)C[C@]3(O)C(=O)C(C)=C[C@@H]23)C2C(C)(C)[C@]21OC(C)=O (stereo partly specified)	·	-5%	0	-20%
CN1Cc2c(ccc3c2OCO3)C2C(O)Cc3cc4c(cc3C21)OCO4 (stereo unspecified)	·	2%	12	-2%
COc1cc2c(cc1OC)C(C(=O)N1CCC3(CC1)OCCO3)C(c1ccccc1F)N(C)C2=O (stereo unspecified)	6	7%	-1	·
C=C(C)c1cccc(C(C)(C)NC(=O)NC2CN3CCC2CC3)c1 (stereo unspecified)	-94*	-6%	1	23%
COC(=O)[C@]1(C)CC[C@@]2(C)CC[C@@]3(C)C4=CCc5c(cc(O)c(O)c5C)[C@]4(C)CC[C@@]3(C)C2C1 (stereo partly specified)	·	-1%	·	1%
COc1ccc(CNCC(=O)N2CCC3(CC2)OCCO3)cc1	-13	-6%	-3	-13%
O=C(O)c1ccccc1-c1c2cc(Br)c(=O)cc-2oc2[c]([Hg])c(O)c(Br)cc12	·	?	23[20.6 µM]	4µM*
CN1C(=O)C(=Cc2ccc(N3CCCCC3)o2)C(=O)N(C)C1=S	-100*	-2%	-2	-7%
CC(=O)[C@@H]1CC[C@H]2[C@H]3CC[C@H]4C[C@@H](O)CC[C@]4(C)[C@@H]3CC[C@]12C	·	-3%	2	-11%
